“And” between values parts separate entries of the source, which are not always exact repeats. Identical values can stand only once. Records with an inconclusive call do not appear. More than one record can exist for a structure, and the calls need not agree. The source made the active and inactive calls. How the source made its calls: active means hit-call score of the fitted dose curve at least 0.9, where 1 is the maximum; inconclusive means response in the unintended direction; inactive means score below 0.9.
molecular target: Cellular tumor antigen p53 (Homo sapiens) (UniProt P04637); experiment: TOX21_p53_BLA_p3_ratio: Tox21 HCT-116 p53 Agonism Beta-lactamase Assay, Ratio, Phase 3 (AID 2283596)
How it was run: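 HCT116 p53-bla cells (4000/well) given compound in DMSO (217-fold dilution) after 5 h, incubated 16 h at 37C. CCF4-AM substrate 2 h at room temperature; 460/530 nm emission ratio, gain fitted against DMSO.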

Chain of Cellular tumor antigen p53 (Homo sapiens) (P04637 whole entry, looked up): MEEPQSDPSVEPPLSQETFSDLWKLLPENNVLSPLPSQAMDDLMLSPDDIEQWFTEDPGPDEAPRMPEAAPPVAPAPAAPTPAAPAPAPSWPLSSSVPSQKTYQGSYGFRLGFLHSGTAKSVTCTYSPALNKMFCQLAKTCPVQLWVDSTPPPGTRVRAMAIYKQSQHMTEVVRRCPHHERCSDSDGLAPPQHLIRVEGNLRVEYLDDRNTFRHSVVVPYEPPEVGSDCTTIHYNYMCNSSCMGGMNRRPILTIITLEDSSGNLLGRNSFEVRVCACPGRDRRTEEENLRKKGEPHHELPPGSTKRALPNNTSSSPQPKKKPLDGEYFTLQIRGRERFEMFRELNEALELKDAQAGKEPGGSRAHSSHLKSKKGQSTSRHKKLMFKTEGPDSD

Row | Compound | AC50 | outcome
1 | CC(C)(c1ccc(OCC2CO2)cc1)c1ccc(OCC2CO2)cc1 (stereo not given) | 84.2 µM (active) and 80.6 µM (active) | –
2 | COP(=S)(OC)Oc1ccc(S(=O)(=O)N(C)C)cc1 | – | inactive
3 | C=CC#N | – | inactive
4 | O=C1C(Cl)=C(Cl)C(=O)c2ccccc21 | 54.1 µM (active) and 67.3 µM (active) | –
5 | C(=NC1CCCCC1)=NC1CCCCC1 | 16.2 µM (active) | inactive
6 | C[C@H]1CCCC(=O)CCC/C=C/c2cc(O)cc(O)c2C(=O)O1 | 12.3 µM (active) and 15.8 µM (active) | –
7 | O=C/C=C/c1ccccc1 | – | inactive
8 | CCNc1nc(NC(C)(C)C)nc(SC)n1 | – | inactive
9 | COP(=O)(OC)OC | – | inactive
10 | CC(C)C1CCC(Cc2ccc(Cl)cc2)C1(O)Cn1cncn1 (stereo not given) | 85.6 µM (active) | –
11 | CCCCCCCCSC(=O)Oc1cc(Cl)nnc1-c1ccccc1 | – | inactive
12 | CC(C)c1cccc(C(C)C)c1O | – | inactive
13 | Nc1ccc(-c2ccc(N)c(Cl)c2)cc1Cl | 15.7 µM (active) and 18.6 µM (active) | inactive

test system: not listed separately; experiment: TOX21_p53_BLA_p4_viability: Viability Assessment in the Tox21 HCT-116 p53 Agonism Beta-lactamase Assay, Phase 4 (AID 2283597);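 further: hits lower the luminescence signal meaning cytotoxicity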
How it was run: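 We seeded HCT116 p53 reporter cells at 4000/well and waited 5 h. We then added compounds in DMSO at a 217-fold dilution and incubated for 16 h. Viability was read as CellTiter-Glo luminescence after 30 min at RT.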

Row | Compound | AC50 | outcome
14 | CC(C)(c1ccc(OCC2CO2)cc1)c1ccc(OCC2CO2)cc1 (stereo not given) | 70.9 µM (active) and 72.2 µM (active) | –
15 | COP(=S)(OC)Oc1ccc(S(=O)(=O)N(C)C)cc1 | – | inactive
16 | C=CC#N | – | inactive
17 | O=C/C=C/c1ccccc1 | – | inactive
18 | CCNc1nc(NC(C)(C)C)nc(SC)n1 | – | inactive
19 | COP(=O)(OC)OC | – | inactive
20 | CCCCCCCCSC(=O)Oc1cc(Cl)nnc1-c1ccccc1 | – | inactive
21 | CC(C)c1cccc(C(C)C)c1O | – | inactive
22 | Nc1ccc(-c2ccc(N)c(Cl)c2)cc1Cl | – | inactive

molecular target: Cellular tumor antigen p53 (Homo sapiens) (UniProt P04637); experiment: TOX21_p53_BLA_p5_ratio: Tox21 HCT-116 p53 Agonism Beta-lactamase Assay, Ratio, Phase 5 (AID 2283599)
How it was run: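 HCT-116 cells carrying a p53-inducible beta-lactamase reporter were seeded at 4000 cells/well and dosed after 5 h with compound in DMSO (217-fold dilution). After 16 h at 37C, CCF4-AM substrate was added for 2 h, and the 460/530 nm emission ratio was scored as gain-of-signal versus DMSO.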

Row | Compound | AC50 | outcome
23 | CC(C)(c1ccc(OCC2CO2)cc1)c1ccc(OCC2CO2)cc1 (stereo not given) | 87.1 µM (active) | inactive
24 | COP(=S)(OC)Oc1ccc(S(=O)(=O)N(C)C)cc1 | – | inactive
25 | C=CC#N | – | inactive
26 | O=C1C(Cl)=C(Cl)C(=O)c2ccccc21 | 63.4 µM (active) and 19.6 µM (active) | –
27 | C(=NC1CCCCC1)=NC1CCCCC1 | – | inactive
28 | C[C@H]1CCCC(=O)CCC/C=C/c2cc(O)cc(O)c2C(=O)O1 | 11.7 µM (active) | inactive
29 | O=C/C=C/c1ccccc1 | – | inactive
30 | CCNc1nc(NC(C)(C)C)nc(SC)n1 | – | inactive
31 | COP(=O)(OC)OC | – | inactive
32 | CC(C)C1CCC(Cc2ccc(Cl)cc2)C1(O)Cn1cncn1 (stereo not given) | 82.8 µM (active) | –
33 | CCCCCCCCSC(=O)Oc1cc(Cl)nnc1-c1ccccc1 | – | inactive
34 | CC(C)c1cccc(C(C)C)c1O | – | inactive
35 | Nc1ccc(-c2ccc(N)c(Cl)c2)cc1Cl | 16.3 µM (active) and 43.3 µM (active) | inactive

From PubChem BioAssay (EPA / NIEHS)
